Experimental data taken from publication PMC7862700, “An all-to-all approach to the identification of sequence-specific readers for epigenetic DNA modifications on cytosine”.

Key:
Experiment in all cases: DAPPL (digital affinity profiling via proximity ligation, sequencing); 10 mM Tris-HCl pH 7.5, 50 mM NaCl, 1 mM DTT, 4% glycerol, room temperature, 30 min; GST-TFs on glutathione beads, 16-mer random dsDNA library, 0.1% formaldehyde crosslink after washing; high values mean tight binding
FEV = target: T1, FEV (Homo sapiens, UniProt Q99581 1-238); settings: protein: recombinant; tags: N-terminal GST; dsDNA, one strand shown
T1 sequence: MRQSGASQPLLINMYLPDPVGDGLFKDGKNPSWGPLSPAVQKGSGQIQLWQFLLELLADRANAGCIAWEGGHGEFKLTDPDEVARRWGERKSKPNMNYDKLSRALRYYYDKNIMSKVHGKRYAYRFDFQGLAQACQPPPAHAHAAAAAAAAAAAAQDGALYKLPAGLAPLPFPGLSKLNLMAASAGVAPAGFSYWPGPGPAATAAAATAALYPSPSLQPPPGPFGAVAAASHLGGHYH
In short: (§1)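 After expression in yeast as GST fusions, human transcription factors were bound to glutathione beads, DNA-barcoded and mixed with a tag-only sample. The pools were incubated with 200 nmole of a 16-mer random double-stranded DNA library in Tris/NaCl/DTT/glycerol buffer (30 min, room temperature), washed and crosslinked with 0.1% formaldehyde. Proximity ligation with BsaI/T4 ligase ran for 1 h at 37 °C, before PCR amplification and sequencing on an Illumina NextSeq500. Binding signal is a hexamer's read frequency for a factor divided by its frequency for the tag-only sample.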

ETV5 = ETV5 (Homo sapiens, UniProt P41161 1-510); settings: protein: recombinant; tags: N-terminal GST; dsDNA, one strand shown
In short: as §1

HSF1 = HSF1 (Homo sapiens, UniProt Q00613 1-529); settings: protein: recombinant; tags: N-terminal GST; chain copies: 3; dsDNA, one strand shown
In short: as §1

SPIC = target: T2, SPIC (Homo sapiens, UniProt Q8N5J4 1-248); settings: protein: recombinant; tags: N-terminal GST; dsDNA, one strand shown
T2 sequence: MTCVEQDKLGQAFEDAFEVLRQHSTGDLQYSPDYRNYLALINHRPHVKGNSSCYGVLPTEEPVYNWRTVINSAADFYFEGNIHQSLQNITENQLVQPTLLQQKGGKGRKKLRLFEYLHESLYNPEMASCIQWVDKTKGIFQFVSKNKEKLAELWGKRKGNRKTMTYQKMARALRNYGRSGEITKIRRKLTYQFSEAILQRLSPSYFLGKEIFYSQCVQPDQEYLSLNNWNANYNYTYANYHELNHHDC
In short: as §1

ELF4 = ELF4 (Homo sapiens, UniProt Q99607 1-663); settings: protein: recombinant; tags: N-terminal GST; dsDNA, one strand shown
In short: as §1

ELK4 = target: T3, ELK4 (Homo sapiens, UniProt P28324-2 1-405); settings: protein: recombinant; tags: N-terminal GST; dsDNA, one strand shown
T3 sequence: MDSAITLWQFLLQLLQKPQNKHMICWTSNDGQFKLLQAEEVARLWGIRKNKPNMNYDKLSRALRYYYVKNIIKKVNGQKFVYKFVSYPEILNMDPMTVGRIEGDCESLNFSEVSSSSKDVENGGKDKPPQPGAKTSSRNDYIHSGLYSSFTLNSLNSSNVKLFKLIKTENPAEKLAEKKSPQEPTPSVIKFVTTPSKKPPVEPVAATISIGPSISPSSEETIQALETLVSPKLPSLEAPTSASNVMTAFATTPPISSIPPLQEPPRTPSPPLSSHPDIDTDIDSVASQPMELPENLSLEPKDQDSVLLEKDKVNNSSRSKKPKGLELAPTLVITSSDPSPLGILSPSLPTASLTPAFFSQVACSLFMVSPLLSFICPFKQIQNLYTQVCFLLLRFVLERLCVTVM
In short: as §1

ETV2 = target: T4, ETV2 (Homo sapiens, UniProt O00321 1-342); settings: protein: recombinant; tags: N-terminal GST; dsDNA, one strand shown
T4 sequence: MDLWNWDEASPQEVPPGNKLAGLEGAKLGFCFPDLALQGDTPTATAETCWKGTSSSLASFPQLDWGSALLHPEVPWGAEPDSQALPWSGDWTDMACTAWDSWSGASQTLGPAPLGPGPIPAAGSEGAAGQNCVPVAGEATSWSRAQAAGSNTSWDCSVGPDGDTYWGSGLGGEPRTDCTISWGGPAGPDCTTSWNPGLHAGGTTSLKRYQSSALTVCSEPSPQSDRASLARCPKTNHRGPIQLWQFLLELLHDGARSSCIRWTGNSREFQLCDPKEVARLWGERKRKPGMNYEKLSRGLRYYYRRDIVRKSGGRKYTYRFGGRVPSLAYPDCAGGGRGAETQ
In short: as §1

ELF3 = target: T5, ELF3 (Homo sapiens, UniProt P78545 1-371); settings: protein: recombinant; tags: N-terminal GST; dsDNA, one strand shown
T5 sequence: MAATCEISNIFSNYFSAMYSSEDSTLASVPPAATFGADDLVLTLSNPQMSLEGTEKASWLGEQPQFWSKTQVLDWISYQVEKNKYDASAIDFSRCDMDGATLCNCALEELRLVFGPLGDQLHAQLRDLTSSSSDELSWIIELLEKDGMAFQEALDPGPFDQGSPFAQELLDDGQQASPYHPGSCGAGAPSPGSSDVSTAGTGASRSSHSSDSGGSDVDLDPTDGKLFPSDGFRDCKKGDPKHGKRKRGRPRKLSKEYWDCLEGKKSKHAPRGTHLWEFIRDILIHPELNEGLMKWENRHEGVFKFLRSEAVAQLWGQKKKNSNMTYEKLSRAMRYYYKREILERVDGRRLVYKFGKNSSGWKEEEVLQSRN
In short: as §1

CRX = CRX (Homo sapiens, UniProt O43186 1-299); settings: protein: recombinant; tags: N-terminal GST; dsDNA, one strand shown
In short: as §1

ETV1 = ETV1 (Homo sapiens, UniProt P50549 1-477); settings: protein: recombinant; tags: N-terminal GST; dsDNA, one strand shown
In short: as §1

ERF = target: T6, ERF (Homo sapiens, UniProt P50548 1-548); settings: protein: recombinant; tags: N-terminal GST; dsDNA, one strand shown
T6 sequence: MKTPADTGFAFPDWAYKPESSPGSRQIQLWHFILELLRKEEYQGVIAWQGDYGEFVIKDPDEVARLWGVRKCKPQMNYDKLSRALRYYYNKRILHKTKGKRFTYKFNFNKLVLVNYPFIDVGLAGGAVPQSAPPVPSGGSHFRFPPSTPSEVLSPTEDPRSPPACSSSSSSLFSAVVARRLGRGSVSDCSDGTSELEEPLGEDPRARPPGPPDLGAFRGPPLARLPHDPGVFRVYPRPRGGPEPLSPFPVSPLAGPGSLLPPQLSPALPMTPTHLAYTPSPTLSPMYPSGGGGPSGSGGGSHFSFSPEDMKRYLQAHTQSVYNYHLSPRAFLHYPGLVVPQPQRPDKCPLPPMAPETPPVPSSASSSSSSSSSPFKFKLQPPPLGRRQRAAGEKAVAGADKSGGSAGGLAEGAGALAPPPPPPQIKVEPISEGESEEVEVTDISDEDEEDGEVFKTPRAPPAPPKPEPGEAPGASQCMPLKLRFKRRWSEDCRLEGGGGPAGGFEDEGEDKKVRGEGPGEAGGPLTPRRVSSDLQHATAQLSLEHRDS
In short: as §1

ETV3L = target: T7, ETV3L (Homo sapiens, UniProt Q6ZN32 1-361); settings: protein: recombinant; tags: N-terminal GST; dsDNA, one strand shown
T7 sequence: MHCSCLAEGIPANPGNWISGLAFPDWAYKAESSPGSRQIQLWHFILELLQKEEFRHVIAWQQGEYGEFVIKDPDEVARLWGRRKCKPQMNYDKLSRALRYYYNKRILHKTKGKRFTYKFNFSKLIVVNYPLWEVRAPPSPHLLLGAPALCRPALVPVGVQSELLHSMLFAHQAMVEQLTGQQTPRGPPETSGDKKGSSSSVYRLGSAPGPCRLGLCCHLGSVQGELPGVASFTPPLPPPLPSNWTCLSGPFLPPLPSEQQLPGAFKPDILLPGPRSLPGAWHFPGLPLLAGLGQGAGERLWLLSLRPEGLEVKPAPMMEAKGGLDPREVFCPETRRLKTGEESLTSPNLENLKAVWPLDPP
In short: as §1

ETS2 = target: T8, ETS2 (Homo sapiens, UniProt P15036 1-469); settings: protein: recombinant; tags: N-terminal GST; dsDNA, one strand shown
T8 sequence: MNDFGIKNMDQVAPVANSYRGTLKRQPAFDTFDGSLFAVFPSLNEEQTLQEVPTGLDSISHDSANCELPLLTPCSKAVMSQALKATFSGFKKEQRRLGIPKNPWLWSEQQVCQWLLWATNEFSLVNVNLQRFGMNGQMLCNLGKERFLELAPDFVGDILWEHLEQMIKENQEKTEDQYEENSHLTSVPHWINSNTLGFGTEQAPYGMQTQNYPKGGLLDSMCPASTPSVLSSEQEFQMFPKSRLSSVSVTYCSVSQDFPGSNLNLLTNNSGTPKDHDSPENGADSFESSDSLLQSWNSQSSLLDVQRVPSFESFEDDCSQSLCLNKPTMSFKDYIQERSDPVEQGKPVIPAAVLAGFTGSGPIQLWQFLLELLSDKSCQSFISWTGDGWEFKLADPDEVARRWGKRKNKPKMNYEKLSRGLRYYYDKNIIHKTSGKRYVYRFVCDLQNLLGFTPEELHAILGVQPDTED
In short: as §1

SPDEF = target: T9, SPDEF (Homo sapiens, UniProt O95238 1-335); settings: protein: recombinant; tags: N-terminal GST; dsDNA, one strand shown
T9 sequence: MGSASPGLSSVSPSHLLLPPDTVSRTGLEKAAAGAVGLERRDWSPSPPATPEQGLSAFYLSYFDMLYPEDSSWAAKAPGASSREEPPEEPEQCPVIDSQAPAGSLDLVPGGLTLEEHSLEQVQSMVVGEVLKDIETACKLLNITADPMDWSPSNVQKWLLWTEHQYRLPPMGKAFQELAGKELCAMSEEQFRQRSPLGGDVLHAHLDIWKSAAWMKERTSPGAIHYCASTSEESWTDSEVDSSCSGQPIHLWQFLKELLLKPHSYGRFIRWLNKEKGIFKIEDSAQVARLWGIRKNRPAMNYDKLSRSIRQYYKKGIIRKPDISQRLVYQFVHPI
In short: as §1

ETV7 = target: T10, ETV7 (Homo sapiens, UniProt Q9Y603 1-341); settings: protein: recombinant; tags: N-terminal GST; dsDNA, one strand shown
T10 sequence: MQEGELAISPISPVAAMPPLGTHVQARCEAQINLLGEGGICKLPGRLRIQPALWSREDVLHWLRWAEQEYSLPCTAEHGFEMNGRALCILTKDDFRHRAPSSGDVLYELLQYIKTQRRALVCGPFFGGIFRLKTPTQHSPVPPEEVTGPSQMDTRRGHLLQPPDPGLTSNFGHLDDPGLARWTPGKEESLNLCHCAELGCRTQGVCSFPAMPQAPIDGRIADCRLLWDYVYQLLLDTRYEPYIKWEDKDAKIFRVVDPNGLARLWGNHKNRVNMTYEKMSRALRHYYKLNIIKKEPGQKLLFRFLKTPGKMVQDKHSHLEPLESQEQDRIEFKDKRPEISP
In short: as §1

ELF5 = target: T11, ELF5 (Homo sapiens, UniProt Q9UKW6-2 1-255); settings: protein: recombinant; tags: N-terminal GST; dsDNA, one strand shown
T11 sequence: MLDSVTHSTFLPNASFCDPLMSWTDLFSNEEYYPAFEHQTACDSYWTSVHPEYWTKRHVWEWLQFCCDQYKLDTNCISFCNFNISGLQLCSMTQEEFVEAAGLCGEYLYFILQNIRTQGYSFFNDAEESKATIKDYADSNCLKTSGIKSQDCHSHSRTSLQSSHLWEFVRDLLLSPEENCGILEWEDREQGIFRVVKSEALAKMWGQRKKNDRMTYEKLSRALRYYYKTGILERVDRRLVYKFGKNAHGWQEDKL
In short: as §1

ETV3 = target: T12, ETV3 (Homo sapiens, UniProt P41162-2 1-143); settings: protein: recombinant; tags: N-terminal GST; dsDNA, one strand shown
T12 sequence: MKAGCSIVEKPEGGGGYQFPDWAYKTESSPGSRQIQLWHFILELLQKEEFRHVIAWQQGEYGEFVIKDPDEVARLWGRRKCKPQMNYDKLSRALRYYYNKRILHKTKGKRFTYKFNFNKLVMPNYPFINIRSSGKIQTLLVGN
In short: as §1

ETV6 = ETV6 (Homo sapiens, UniProt P41212 1-452); settings: protein: recombinant; tags: N-terminal GST; dsDNA, one strand shown
In short: as §1

Chain of HSF1 (Q00613 whole entry): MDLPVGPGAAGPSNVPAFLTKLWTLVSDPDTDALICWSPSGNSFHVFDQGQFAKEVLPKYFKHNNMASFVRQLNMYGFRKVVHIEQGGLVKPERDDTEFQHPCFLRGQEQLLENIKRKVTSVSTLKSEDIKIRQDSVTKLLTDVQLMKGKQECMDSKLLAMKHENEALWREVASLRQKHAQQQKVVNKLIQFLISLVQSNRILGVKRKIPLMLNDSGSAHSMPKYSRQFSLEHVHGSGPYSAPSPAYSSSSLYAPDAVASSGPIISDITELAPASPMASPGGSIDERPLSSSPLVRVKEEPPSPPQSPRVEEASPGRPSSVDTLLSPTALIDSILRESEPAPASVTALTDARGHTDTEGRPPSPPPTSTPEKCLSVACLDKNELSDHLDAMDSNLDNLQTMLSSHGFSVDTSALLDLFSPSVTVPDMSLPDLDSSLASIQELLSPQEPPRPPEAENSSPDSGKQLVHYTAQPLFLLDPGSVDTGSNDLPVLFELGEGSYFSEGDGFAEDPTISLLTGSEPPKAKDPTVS
Chain of ETV6 (P41212 whole entry): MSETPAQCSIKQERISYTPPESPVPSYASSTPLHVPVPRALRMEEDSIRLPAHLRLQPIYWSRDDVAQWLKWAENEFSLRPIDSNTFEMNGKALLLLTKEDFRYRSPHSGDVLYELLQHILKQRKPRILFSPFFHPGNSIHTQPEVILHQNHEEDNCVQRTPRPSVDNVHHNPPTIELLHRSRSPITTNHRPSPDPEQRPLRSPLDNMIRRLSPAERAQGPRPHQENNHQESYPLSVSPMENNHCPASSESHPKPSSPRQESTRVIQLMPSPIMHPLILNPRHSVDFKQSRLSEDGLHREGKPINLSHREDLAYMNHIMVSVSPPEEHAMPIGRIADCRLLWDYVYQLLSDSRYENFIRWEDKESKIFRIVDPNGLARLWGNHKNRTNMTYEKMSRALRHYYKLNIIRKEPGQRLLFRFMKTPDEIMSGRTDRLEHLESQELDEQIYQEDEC
Chain of ETV1 (P50549 whole entry): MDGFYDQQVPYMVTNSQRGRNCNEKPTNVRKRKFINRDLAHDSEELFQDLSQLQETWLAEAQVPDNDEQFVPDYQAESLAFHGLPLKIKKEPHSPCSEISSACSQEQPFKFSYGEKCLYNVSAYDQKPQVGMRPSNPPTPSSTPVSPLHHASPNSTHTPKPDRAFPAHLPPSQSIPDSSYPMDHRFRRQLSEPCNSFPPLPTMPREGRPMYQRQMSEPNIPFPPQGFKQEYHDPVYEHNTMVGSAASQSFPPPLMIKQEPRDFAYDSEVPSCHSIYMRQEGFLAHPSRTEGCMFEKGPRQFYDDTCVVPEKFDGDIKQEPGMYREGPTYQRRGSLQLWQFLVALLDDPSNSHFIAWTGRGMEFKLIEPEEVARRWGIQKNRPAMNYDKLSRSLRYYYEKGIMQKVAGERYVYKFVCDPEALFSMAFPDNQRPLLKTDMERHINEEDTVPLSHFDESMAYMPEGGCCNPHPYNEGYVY
Chain of CRX (O43186 whole entry): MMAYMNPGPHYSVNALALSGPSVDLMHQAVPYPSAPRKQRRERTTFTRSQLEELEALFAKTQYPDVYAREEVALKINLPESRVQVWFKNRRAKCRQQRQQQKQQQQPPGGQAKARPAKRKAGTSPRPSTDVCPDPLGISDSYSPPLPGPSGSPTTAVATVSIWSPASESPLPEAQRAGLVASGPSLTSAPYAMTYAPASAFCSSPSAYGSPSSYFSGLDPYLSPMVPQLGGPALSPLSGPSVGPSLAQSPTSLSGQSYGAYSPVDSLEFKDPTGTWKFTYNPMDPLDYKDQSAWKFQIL
Chain of ETV5 (P41161 whole entry): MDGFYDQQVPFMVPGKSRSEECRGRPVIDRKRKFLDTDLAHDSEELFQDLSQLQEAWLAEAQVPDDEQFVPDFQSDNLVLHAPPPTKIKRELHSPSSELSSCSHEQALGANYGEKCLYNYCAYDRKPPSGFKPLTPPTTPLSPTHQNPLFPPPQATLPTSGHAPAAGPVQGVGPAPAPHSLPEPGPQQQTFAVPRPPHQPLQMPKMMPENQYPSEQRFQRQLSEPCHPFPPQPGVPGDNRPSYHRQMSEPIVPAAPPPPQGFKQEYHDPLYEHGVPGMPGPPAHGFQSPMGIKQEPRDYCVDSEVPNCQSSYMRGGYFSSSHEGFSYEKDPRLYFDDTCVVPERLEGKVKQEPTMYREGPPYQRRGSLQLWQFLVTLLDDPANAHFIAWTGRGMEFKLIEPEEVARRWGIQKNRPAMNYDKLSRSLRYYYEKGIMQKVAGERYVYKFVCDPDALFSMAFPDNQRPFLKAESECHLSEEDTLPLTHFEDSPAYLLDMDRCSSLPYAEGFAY
Chain of ELF4 (Q99607 whole entry): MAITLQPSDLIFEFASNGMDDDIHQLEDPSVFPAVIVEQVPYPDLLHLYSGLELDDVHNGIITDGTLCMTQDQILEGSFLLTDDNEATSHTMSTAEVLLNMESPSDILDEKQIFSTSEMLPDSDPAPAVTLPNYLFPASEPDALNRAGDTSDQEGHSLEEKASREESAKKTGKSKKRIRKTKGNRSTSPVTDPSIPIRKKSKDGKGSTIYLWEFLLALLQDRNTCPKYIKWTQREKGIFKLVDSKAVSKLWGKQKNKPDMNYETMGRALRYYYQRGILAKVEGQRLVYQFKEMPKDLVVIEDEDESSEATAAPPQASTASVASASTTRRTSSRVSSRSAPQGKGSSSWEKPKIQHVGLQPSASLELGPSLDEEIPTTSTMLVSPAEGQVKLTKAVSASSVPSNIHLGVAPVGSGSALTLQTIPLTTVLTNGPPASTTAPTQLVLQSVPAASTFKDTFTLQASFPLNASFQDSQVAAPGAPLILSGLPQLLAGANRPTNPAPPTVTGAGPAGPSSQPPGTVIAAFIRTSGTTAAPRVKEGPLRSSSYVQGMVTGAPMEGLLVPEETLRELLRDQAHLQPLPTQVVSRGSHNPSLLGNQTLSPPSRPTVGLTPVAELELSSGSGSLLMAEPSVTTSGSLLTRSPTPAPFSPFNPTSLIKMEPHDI

CCGACC
binding signal (FEV): 1.71 fold enrichment (6-mer frequency, TF over GST control)
binding signal (ETV5): 1.5 fold enrichment (6-mer frequency, TF over GST control)
binding signal (HSF1): 1.14 fold enrichment (6-mer frequency, TF over GST control)
binding signal (SPIC): 1.45 fold enrichment (6-mer frequency, TF over GST control)
binding signal (ELF4): 1.54 fold enrichment (6-mer frequency, TF over GST control)
binding signal (ELK4): 1.61 fold enrichment (6-mer frequency, TF over GST control)
binding signal (ETV2): 1.46 fold enrichment (6-mer frequency, TF over GST control)
binding signal (ELF3): 1.63 fold enrichment (6-mer frequency, TF over GST control)
binding signal (CRX): 1.13 fold enrichment (6-mer frequency, TF over GST control)
binding signal (ETV1): 1.53 fold enrichment (6-mer frequency, TF over GST control)
binding signal (ERF): 1.59 fold enrichment (6-mer frequency, TF over GST control)
binding signal (ETV3L): 1.67 fold enrichment (6-mer frequency, TF over GST control)
binding signal (ETS2): 1.49 fold enrichment (6-mer frequency, TF over GST control)
binding signal (SPDEF): 1.54 fold enrichment (6-mer frequency, TF over GST control)
binding signal (ETV7): 1.55 fold enrichment (6-mer frequency, TF over GST control)
binding signal (ELF5): 1.48 fold enrichment (6-mer frequency, TF over GST control)
binding signal (ETV3): 1.46 fold enrichment (6-mer frequency, TF over GST control)
binding signal (ETV6): 1.67 fold enrichment (6-mer frequency, TF over GST control)
